biological target: PEG-3 (UniProt Q6IN02); assay: Peg3 promoter luciferase inhibitors, potency, dose response, cell-based, HeLa, CREF/GAPDH counter-screen panel (AID 624167); details: CREF/GAPDH counter-screens; HeLa PEG-Prom luciferase reporter, overnight, run 2, dose range 1, at 100 µM (top of the series) unless noted
Sequence (Q6IN02 whole entry, looked up): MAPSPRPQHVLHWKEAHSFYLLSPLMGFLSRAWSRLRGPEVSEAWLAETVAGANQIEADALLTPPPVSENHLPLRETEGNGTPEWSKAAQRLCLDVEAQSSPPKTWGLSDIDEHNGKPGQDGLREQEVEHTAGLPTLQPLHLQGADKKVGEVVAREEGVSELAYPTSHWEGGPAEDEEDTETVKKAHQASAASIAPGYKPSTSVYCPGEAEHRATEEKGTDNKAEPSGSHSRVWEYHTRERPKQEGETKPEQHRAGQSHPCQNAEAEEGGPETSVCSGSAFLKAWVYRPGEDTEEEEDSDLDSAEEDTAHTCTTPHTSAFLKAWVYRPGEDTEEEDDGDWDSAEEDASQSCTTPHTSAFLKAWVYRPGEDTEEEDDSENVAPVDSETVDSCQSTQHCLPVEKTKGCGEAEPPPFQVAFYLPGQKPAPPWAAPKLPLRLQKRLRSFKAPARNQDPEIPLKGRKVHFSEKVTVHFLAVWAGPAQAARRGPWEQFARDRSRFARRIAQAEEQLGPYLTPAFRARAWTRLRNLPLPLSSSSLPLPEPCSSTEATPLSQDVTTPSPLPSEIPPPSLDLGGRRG

Structure (SMILES)	inhibition
O=S(=O)(c1cccc(F)c1)N1CCN(c2nc(-c3cccnc3)nc3ccccc23)CC1	46.2%
CC(C)n1cc(CN2CCC(C(=O)Nc3cccc(-c4cccc(Cl)c4)c3)CC2)cn1	101%
Cc1ccc(-n2cc(CNCCCn3ccnc3C)c(-c3ccc(F)cc3)n2)cc1	98.7%
COc1cccc(CN(C)C(=O)c2cc(-c3cccs3)nc3ccccc23)c1	101%
COc1ccc(CCNC(=O)C(=O)NCC2CCCN2S(=O)(=O)c2ccccc2)cc1OC (stereo not drawn)	81.7%
CC(=O)c1cccc(NC(=O)c2cccc3c(-c4cccnc4)coc23)c1	47%
CC(C)(C)c1ccc(OCCCNCc2ccccc2)cc1	98%
O=C(C[C@H]1C[C@H](C(=O)N2CCCCC2)[C@@]2(CCc3ccccc3)c3[nH]c4ccc(Cl)cc4c3CCN2C1=O)NCCc1ccccn1	93.1%

— PubChem BioAssay
